Only some compounds are listed: those with a hit (about 5.3% of all), similar ones and a draw of the others.
Mot1-301 SUMO – SUMOylation pathway inhibition by Mot1-301 growth rescue; S. cerevisiae Mot1-301 growth rescue, ATP luminescence, 38.5C; percent above DMSO median, 100 means doubled; growth rescue, % at 18.8 µM; actives 1% (n = 320,000); AID 2716;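 active = every valid replicate shows activation above 250% relative to neutral control wells; inactive = the rest, any valid replicate at or below 250%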;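 note: OY570 slx delta 5 strain wells were the positive control but not used for scaling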
PfM18AAP inh – blocks P. falciparum M18 aspartyl aminopeptidase. recombinant PfM18AAP, H-Glu-NHMec fluorogenic cleavage. inhibition, % at 7.35 µM. actives 1.2% (n = 290,000). AID 1822;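 active = inhibition above the campaign mean inhibition over all tested compounds plus 3 SD, cut at about 28% in these data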;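 note: 0% = plate median of test compound wells and 100% = 2 mM ZnCl2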
HIF activator – HIF pathway transcriptional activation | U2OS HRE-luciferase reporter, luminescence; normalized: DMSO 0%, desferrioxamine 100% | activation, % at 7.5 µM (by protocol) | actives 0.32% (n = 300,000) | AID 1910;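 active = mean activation of at least 10% of the iron chelator positive control signal, with at least half of replicates also reaching 10%; inconclusive = mean and replicate majority disagree about reaching 10%; inactive = mean and most replicates under 10%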
ALR H2O2 inh – inhibitors of human sulfhydryl oxidase ALR | P55789 | purified ALR, DTT oxidation, H2O2 HRP-luminol luminescence | inhibition, % (concentration not given with the values) | actives 3.8% (n = 290,000);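 active = mean replicate inhibition above about 79%, with every replicate also reaching it, limit read from the data; inconclusive = only one of the two criteria met; inactive = mean below limit and not every replicate reaching it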
Target sequence (P55789 whole entry, looked up): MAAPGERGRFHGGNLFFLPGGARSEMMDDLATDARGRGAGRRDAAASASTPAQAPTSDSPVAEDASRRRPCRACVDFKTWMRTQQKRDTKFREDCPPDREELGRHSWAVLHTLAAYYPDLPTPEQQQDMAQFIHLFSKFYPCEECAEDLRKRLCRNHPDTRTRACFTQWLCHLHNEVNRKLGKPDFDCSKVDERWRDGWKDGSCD
* = called active by the depositor; i = inactive; ? = inconclusive; / = not tested or not shown.

SMILES	Mot1-301 SUMO	PfM18AAP inh	HIF activator	ALR H2O2 inh
O=C(CC1Nc2cccc3cccc(c23)NC1=O)Nc1ccc(F)cc1 (centres undefined)	0	12	-2	62
COc1cc(/C=N/NC(=O)c2nc3ccccn3c2C)cc(OC)c1O	4	17	0	99*
COc1cc(/C=C2/C(=O)NN(c3ccc(Cl)c(Cl)c3)C2=O)cc([N+](=O)[O-])c1O	21	14	-1	98*
CCOc1ccc(CNc2ccc3c(c2)ncn3C)cc1	-13	27	3	82*
CC1=C(C(=O)NC2CC(C)(C)Cc3c2cnn3-c2cccc(F)c2)OCCO1 (centres undefined)	-22	-2	0	97*
Cc1ccc(N2CCN(c3ccc(C)cc3)C2c2ccncc2)cc1	17	-12	1	40
O=C(O)[C@H](Cc1ccccc1)NC(=O)N1CCN(c2ccccc2)CC1	7	3	0	65
COc1ccc(C2=CSC3=NCCN23)cc1F	-7	6	0	85*
CC(=O)N1CCN(c2ccc(NCc3ccco3)cc2)CC1	1	/	/	99*
CC(C)(C)c1ccccc1NC(=O)c1c(O)c2cccc3c2n(c1=O)CC3	0	4	0	/
CC1=CC(=C(C#N)c2nc3ccccc3s2)C=C(C)N1CC1CCCO1 (centres undefined)	62	-5	1	95*
Cc1ccc(NCc2ccc([N+](=O)[O-])s2)cc1	i	1	1	98*
Cc1ccc(-n2c(=O)[nH]c3cc(C(=O)NC4CCN(Cc5ccccc5)CC4)ccc3c2=O)cc1	-2	-1	0	-4
CC(OC(=O)Cc1ccccc1[N+](=O)[O-])C(=O)NC(=O)NC1CCCCC1 (centres undefined)	-14	/	2	1
Cc1ccc(-c2csc(/C(C#N)=C(\O)CN3CCN(C(=O)c4ccco4)CC3)n2)cc1	3	-12	0	99*
CCN1CCN(C(=O)C(NS(=O)(=O)c2ccc3nc(C)sc3c2)C(C)C)CC1 (centres undefined)	0	-6	/	92*
O=C(CSc1nncc2ccccc12)Nc1cccc(O)c1	3	-3	0	/
CCN(CC)Cc1cc(C(C)=O)ccc1OCC(C)C	0	-15	0	-8
Cc1ccc(-c2nc(CS(=O)CC(=O)N3CCN(c4ccc(F)cc4)CC3)c(C)o2)cc1 (centres undefined)	0	4	0	99*
CCO[C@@H]1OC(C(=O)N2CCN(C)CC2)=C[C@H](c2ccc(C(F)(F)F)cc2)[C@H]1CCCO	7	6	2	-10
CCOC(=O)c1sc(=S)n(-c2ccccc2Cl)c1SC	-17	4	0	4
Cc1cc(OC2CCCCC2)nc(-c2ccccc2O)n1	42	4	0	99*
Cc1cc(OC(C)C(=O)NCCCN2CCOCC2)c2c(C)c(C)c(=O)oc2c1 (centres undefined)	-2	-5	0	-2
O=C(NCCN1CCOCC1)c1ccc2c(c1)N(Cc1ccccc1)C(=O)CS2	5	-17	1	-2
CC(=O)C1CCCN(C(=O)c2ccc3oc(CCc4ccccc4)nc3c2)C1 (centres undefined)	6	-6	1	1
SMILES	Mot1-301 SUMO	PfM18AAP inh	HIF activator	ALR H2O2 inh
CCC(CCC(=O)NNC(=O)Cc1ccc([N+](=O)[O-])cc1)C(=O)O (centres undefined)	0	-9	0	-6
O=c1c2ccccc2nc2n1CCc1c-2[nH]c2ccccc12	92	/	/	-13
COc1cc(C(C)=O)ccc1OCC(O)CN1CCN(c2ccc(C)c(C)c2)CC1 (centres undefined)	-7	6	0	98*
CCOc1ccc(N2C(=O)CC(Sc3nc4ccc(OCC)cc4s3)C2=O)cc1 (centres undefined)	41	-8	0	-3
COc1cc(/C=N/Nc2ccccn2)cc(OC)c1O	3	16	1	99*
CC1=C(C)CC(C(=O)NCc2c(F)cccc2Cl)C(C(=O)O)C1 (centres undefined)	23	-16	0	-2
O=C(O)c1cccc(NC(=O)c2ccc(S(=O)(=O)c3ccccc3)cc2)c1	0	-6	0	-9
Cc1ccccc1COc1ccc(-c2nn[nH]n2)cc1	-1	1	-1	42
CCOc1ccc(CCNC(=O)c2ccc(CS(=O)Cc3ccccc3Cl)o2)cc1 (centres undefined)	-2	-7	1	98*
CCN(CC)CCn1c2c(c(SCC(=O)Nc3ccc4c(c3)OCCO4)nc1=O)CCC2	7	/	0	-353
Cc1noc(NS(=O)(=O)c2ccc(NC(=O)CCN3C(=O)c4ccccc4C3=O)cc2)c1C	-1	3	0	94*
O=[N+]([O-])c1ccc(N/N=C/C=C/c2ccco2)cc1	32	/	/	43
O=C(O)CN1C(=O)/C(=C\c2cccc(OCc3ccc(Cl)cc3)c2)SC1=S	-10	4	0	97*
O=C(CCS(=O)(=O)c1ccccc1)N(CCCN1CCOCC1)c1nc2ccccc2s1	-11	/	2	98*
CC(C)Oc1ccc(C(=O)OCC(=O)N2CCCc3ccccc32)cc1	-26	/	1	-7
CCCCNS(=O)(=O)c1ccc2nc(-c3cccnc3)cc(C(=O)NCC(OC)OC)c2c1	6	4	-1	3
CCOC(=O)c1c(N2C(=O)C3CC(C)=C(C)CC3C2=O)sc(C)c1C (centres undefined)	-7	-3	0	0
COc1ccccc1C(=O)COC(=O)CN1C(=O)NC2(CCCC2)C1=O	40	/	0	0
Cc1ccc(NC(=S)NNC(=O)c2nnn(-c3ccccc3)c2C)cc1	-20	7	3	19
COc1ccc(C2c3[nH]c4ccccc4c3C[C@H]3C(=O)N(c4ccccc4C(=O)N4CCC[C@H]4C(=O)O)C(=O)N23)cc1 (some centres undefined)	21	5	0	98*
O=C(COC(=O)c1cnccn1)NCc1ccc2c(c1)OCO2	79	0	0	-2
Oc1c(CN2CCN(c3ccccc3)CC2)cc(Br)c2cccnc12	34	13	39*	-67
CCOc1cc(/C=N/NC(=O)C(=O)NCC2CCCO2)ccc1OCC(=O)N1CCOCC1 (centres undefined)	-20	-13	0	2
O=C(c1cccc(C(F)(F)F)c1)C1CCCN(C(=O)Cn2cncn2)C1 (centres undefined)	-2	1	11*	-1
COCCNC(=O)c1cccc(OC2CCN(Cc3cccc(SC)c3)CC2)c1	3	-6	1	1
SMILES	Mot1-301 SUMO	PfM18AAP inh	HIF activator	ALR H2O2 inh
CN(C)c1ccc(/C=C/c2cc[n+]([O-])cc2)cc1	11	6	2	99*
CCn1c2ccccc2c2cc(/C(C)=N/O)ccc21	-6	-7	0	98*
O=C(O)c1cccc(Nc2nc(Nc3ccccc3)nc(N3CCCC3)n2)c1	4	6	0	95*
CC(C)Cn1c(/C=C/c2ccco2)nc2ccccc21	-12	6	1	97*
O=C(O)c1ccccc1C(=O)NNc1cccc(Cl)n1	127	45*	1	-3
CCOC(=O)N1CCC(NC(=O)c2cc(C(=O)Nc3cccc(OC)c3)ccc2CO)CC1	-16	-1	-5	17
O=C(N/N=C/C(Br)=C\c1ccccc1)c1n[nH]c2c1CCC2	141	3	12*	-6

Source: PubChem BioAssay
